Results reported in PubChem BioAssay (Tox21).
Inconclusive results are not listed. Activity calls are given as the source filed them. Unless noted, calls come from the whole dose curve; as a rule, active = well fitted curve in the direction sought with a large enough effect in the repeat runs; inconclusive = weak or mixed curves; inactive = no such curve, though single readings can be large; an effect the other way counts as inactive or inconclusive.

Experiments:
[1] = qHTS assay to identify aromatase inhibitors - cell viability counter screen (AID 743084);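 note: cells stimulated with testosterone during compound exposure; nearly all actives have a fitted effect of over 55% in size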
[2] = target: Aryl hydrocarbon receptor (Homo sapiens) (UniProt P35869); assay: qHTS assay to identify small molecule that activate the aryl hydrocarbon receptor (AhR) signaling pathway (AID 743085);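 note: HG2L7.5c1 human HepG2 liver cells with stably integrated DRE-driven firefly reporter; series mostly up to about 70 µM; nearly all actives have a fitted effect of over 15% in size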
Chain of Aryl hydrocarbon receptor (Homo sapiens) (P35869 whole entry, looked up): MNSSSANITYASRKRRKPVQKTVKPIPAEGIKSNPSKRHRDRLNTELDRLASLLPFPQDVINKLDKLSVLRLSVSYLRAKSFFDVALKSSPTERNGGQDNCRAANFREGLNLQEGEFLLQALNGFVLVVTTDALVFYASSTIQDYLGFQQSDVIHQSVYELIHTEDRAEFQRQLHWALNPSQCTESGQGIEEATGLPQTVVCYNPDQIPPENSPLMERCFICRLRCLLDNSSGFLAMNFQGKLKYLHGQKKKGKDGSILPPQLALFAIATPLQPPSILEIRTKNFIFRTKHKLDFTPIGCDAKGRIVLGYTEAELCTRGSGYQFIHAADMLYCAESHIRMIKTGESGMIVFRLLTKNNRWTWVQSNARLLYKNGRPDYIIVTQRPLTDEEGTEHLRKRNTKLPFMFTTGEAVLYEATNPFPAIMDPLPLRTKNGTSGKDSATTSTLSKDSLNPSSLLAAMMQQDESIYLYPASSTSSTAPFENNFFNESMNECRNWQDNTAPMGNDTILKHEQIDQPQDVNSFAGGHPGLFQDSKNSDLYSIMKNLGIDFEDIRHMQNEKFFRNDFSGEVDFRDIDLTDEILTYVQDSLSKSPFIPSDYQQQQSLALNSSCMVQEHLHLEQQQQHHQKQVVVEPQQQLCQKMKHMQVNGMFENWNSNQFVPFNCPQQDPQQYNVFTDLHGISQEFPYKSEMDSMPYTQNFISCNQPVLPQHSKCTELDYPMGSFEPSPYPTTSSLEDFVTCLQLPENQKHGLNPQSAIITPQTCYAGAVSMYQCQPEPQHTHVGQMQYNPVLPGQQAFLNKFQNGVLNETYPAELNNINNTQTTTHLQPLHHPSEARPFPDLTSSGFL
Procedure, shortened: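 Luminescence read-out: ONE-Glo reagent, 30 min at room temperature, in HG2L7.5c1 HepG2 reporter cells treated 24 h at 37C. Viability was measured beforehand by CellTiter-Fluor fluorescence after 30 min at 37C.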

[3] = qHTS assay to identify small molecule that activate the aryl hydrocarbon receptor (AhR) signaling pathway - cell viability counter screen (AID 743086);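 note: HepG2 liver cells carrying the AhR DRE luciferase reporter; series mostly up to about 70 µM; nearly all actives have a fitted effect of over 45% in size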
Procedure, shortened: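 HepG2-AhR-luc (HG2L7.5c1) cells, 4000/well, treated 24 h at 37 C with compound; viability measured as CellTiter-Fluor fluorescence after 30 min in the same wells as the luciferase read.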

[4] = target: Peroxisome proliferator-activated receptor gamma (Homo sapiens) (UniProt P37231); assay: qHTS assay to identify small molecule agonists of the peroxisome proliferator-activated receptor gamma (PPARg) signaling pathway (AID 743094; active = well fitted activation curve with a large enough effect in the signal ratio in the repeat runs, not every such curve was filed as active; the % refers to the signal ratio)
Chain of Peroxisome proliferator-activated receptor gamma (Homo sapiens) (P37231 whole entry, looked up): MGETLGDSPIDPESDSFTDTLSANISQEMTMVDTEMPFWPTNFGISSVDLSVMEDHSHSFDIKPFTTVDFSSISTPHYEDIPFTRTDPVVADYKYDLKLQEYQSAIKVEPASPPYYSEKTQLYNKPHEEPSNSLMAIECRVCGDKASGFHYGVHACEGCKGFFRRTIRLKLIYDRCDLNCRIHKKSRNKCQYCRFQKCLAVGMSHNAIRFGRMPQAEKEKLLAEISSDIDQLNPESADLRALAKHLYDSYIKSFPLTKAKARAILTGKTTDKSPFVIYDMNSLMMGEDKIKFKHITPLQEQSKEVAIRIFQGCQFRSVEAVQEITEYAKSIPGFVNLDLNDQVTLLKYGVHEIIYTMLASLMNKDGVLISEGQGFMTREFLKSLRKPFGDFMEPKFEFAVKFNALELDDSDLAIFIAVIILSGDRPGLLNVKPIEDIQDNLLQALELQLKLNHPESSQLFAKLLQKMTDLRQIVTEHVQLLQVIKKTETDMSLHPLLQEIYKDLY
Procedure, shortened: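 GeneBLAzer PPARg UAS-bla HEK293H cells were plated, rested 5 h, then exposed to compounds for 17 h at 37C. Beta-lactamase activity was read by LiveBLAzer B/G FRET substrate fluorescence after 1 h at room temperature.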

[5] = target: Peroxisome proliferator-activated receptor gamma (Homo sapiens) (UniProt P37231); assay: qHTS assay to identify small molecule antagonists of the peroxisome proliferator-activated receptor gamma (PPARg) signaling pathway (AID 743191; calls by dose curve; note: series mostly up to about 63 µM; nearly all actives have a fitted effect of over 30% in size)
Procedure, shortened: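 GeneBLAzer PPARg UAS-bla HEK293H cells, 5 h post-plating, exposed to compounds 17 h at 37C. LiveBLAzer B/G FRET substrate added for 1 h at room temperature; beta-lactamase reporter read by fluorescence intensity.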

[6] = qHTS assay to identify small molecule antagonists of the peroxisome proliferator-activated receptor gamma (PPARg) signaling pathway - cell viability counter screen (AID 743194); settings: Potency: co-treated with 50 nM rosiglitazone; note: nearly all actives have a fitted effect of over 55% in size
Procedure, shortened: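 Cytotoxicity counter screen in PPARg-bla HEK293H cells, same wells as reporter assay. Compounds plus 50 nM rosiglitazone (final) for 17 h at 37 C, then viability read by CellTiter-Glo luminescence.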

[7] = qHTS assay for small molecule agonists of the antioxidant response element (ARE) signaling pathway (AID 743202; active = well fitted activation curve with a large enough effect in the signal ratio in the repeat runs, not every such curve was filed as active; the % refers to the signal ratio)
Procedure, shortened: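 ARE-bla HepG2 cells (beta-lactamase reporter under the antioxidant response element), plated 5 hours, then exposed to compounds 16 hours at 37 C. LiveBLAzer B/G FRET substrate added for 2 hours at room temperature; fluorescence intensity read.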

[8] = qHTS assay for small molecule activators of the heat shock response signaling pathway - cell viability counter screen (AID 743209); note: nearly all actives have a fitted effect of over 50% in size
Procedure, shortened: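 HSE-bla HeLa cells plated overnight, then exposed to Tox21 compounds (23 nL in DMSO) for 5 h at 37 C. After the bla reporter read, CellTiter-Glo was added in the same wells and luminescence read after 30 min at room temperature.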

[9] = qHTS assay for small molecule activators of the heat shock response signaling pathway (AID 743210; active = well fitted activation curve with a large enough effect in the signal ratio in the repeat runs, with a control signal flat, not every such curve was filed as active; the % refers to the signal ratio; note: series mostly up to about 63 µM)
Procedure, shortened: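 HSE-bla HeLa cells (beta-lactamase reporter under heat shock response elements), plated overnight, then exposed to compounds 5 h at 37 C; LiveBLAzer B/G FRET substrate added, 2.5 h at room temperature, fluorescence intensity read.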

[10] = qHTS assay to identify small molecule agonists of the peroxisome proliferator-activated receptor delta (PPARd) signaling pathway - cell viability counter screen (AID 743211); note: nearly all actives have a fitted effect of over 55% in size
Procedure, shortened: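 Read-out: CellTiter-Glo luminescence, 30 min RT, measured in the same wells as the beta-lactamase reporter. Cells: GeneBLAzer PPAR delta UAS-bla HEK293H, 3000 cells/well, compound exposure 17 h at 37C.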

[11] = target: Vitamin D3 receptor (Homo sapiens) (UniProt P11473); assay: qHTS assay to identify small molecule agonists of the vitamin D receptor (VDR) signaling pathway (AID 743222; calls by dose curve)
Chain of Vitamin D3 receptor (Homo sapiens) (P11473 whole entry, looked up): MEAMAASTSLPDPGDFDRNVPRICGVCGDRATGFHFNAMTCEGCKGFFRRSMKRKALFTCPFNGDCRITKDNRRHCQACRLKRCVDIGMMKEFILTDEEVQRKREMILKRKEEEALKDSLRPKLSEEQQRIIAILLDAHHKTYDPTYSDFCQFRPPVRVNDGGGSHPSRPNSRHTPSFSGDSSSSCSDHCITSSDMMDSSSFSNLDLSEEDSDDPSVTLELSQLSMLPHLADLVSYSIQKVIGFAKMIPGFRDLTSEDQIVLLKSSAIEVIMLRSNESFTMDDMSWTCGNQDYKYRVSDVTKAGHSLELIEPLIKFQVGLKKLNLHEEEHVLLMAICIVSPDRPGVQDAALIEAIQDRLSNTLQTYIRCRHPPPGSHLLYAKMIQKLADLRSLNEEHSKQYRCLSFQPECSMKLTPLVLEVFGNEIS
Procedure, shortened: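 VDR-bla cells plated 4 h at 37 C, then exposed to compounds for 16 h at 37 C. Beta-lactamase reporter activity measured by fluorescence after 2 h room-temperature loading with LiveBLAzer B/G FRET substrate.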

[12] = qHTS assay for small molecule agonists of the antioxidant response element (ARE) signaling pathway - cell viability counter screen (AID 743203; calls by dose curve; note: nearly all actives have a fitted effect of over 55% in size)
Procedure, shortened: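 ARE-bla HepG2 cells were plated, rested 5 h at 37C/5% CO2, then exposed to compounds in DMSO for 16 h. Viability was read as CellTiter-Glo luminescence after 30 min at room temperature, in the same wells as the ARE screen.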

[13] = target: Peroxisome proliferator-activated receptor delta (Homo sapiens) (UniProt Q03181); assay: qHTS assay to identify small molecule agonists of the peroxisome proliferator-activated receptor delta (PPARd) signaling pathway (AID 743212; calls by dose curve)
Chain of Peroxisome proliferator-activated receptor delta (Homo sapiens) (Q03181 whole entry, looked up): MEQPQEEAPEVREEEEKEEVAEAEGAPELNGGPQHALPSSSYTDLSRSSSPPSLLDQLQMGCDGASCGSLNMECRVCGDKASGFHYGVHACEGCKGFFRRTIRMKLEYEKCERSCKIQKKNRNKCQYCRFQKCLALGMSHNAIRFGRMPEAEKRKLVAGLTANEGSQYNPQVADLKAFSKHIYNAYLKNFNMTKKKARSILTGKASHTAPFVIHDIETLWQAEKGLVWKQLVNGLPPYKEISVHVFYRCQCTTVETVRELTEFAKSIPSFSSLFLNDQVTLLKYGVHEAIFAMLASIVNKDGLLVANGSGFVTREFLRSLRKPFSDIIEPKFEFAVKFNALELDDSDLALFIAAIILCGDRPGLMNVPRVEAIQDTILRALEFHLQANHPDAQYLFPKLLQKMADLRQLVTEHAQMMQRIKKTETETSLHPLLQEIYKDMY
Procedure, shortened: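 GeneBLAzer UAS-bla HEK293H cells carrying a PPARδ construct were exposed to compounds at 37 °C. Beta-lactamase activity was read by FRET fluorescence after 2 h at room temperature with LiveBLAzer B/G substrate.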

[14] = qHTS assay to identify small molecule antagonists of the peroxisome proliferator-activated receptor delta (PPARd) signaling pathway - cell viability counter screen (AID 743213); note: nearly all actives have a fitted effect of over 50% in size
Procedure, shortened: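 PPARd-bla HEK293H cells were treated with compounds plus agonist L165041 (300 nM final) for 17 h at 37 C. Viability was then read in the same wells by CellTiter-Glo luminescence after 30 min at room temperature.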

[15] = target: Peroxisome proliferator-activated receptor delta (Homo sapiens) (UniProt Q03181); assay: qHTS assay to identify small molecule antagonists of the peroxisome proliferator-activated receptor delta (PPARd) signaling pathway (AID 743215; active = well fitted inhibition curve with a large enough effect in the signal ratio in the repeat runs, not every such curve was filed as active; the % refers to the signal ratio;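 note: cells stimulated with agonist L165041 at 300 nM final during compound exposure; series mostly up to about 62 µM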)
Procedure, shortened: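 PPARd-bla HEK293H cells (UAS-bla reporter) preincubated 5 h, then given compound plus 300 nM final L165041 agonist for 17 h at 37 C. Beta-lactamase activity read by LiveBLAzer B/G FRET substrate fluorescence after 2 h at room temperature.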

[16] = target: Bile acid receptor (Homo sapiens) (UniProt Q96RI1); assay: qHTS assay to identify small molecule antagonists of the farnesoid-X-receptor (FXR) signaling pathway (AID 743217; active = well fitted inhibition curve with a large enough effect in the signal ratio in the repeat runs, not every such curve was filed as active; the % refers to the signal ratio)
Chain of Bile acid receptor (Homo sapiens) (Q96RI1 whole entry, looked up): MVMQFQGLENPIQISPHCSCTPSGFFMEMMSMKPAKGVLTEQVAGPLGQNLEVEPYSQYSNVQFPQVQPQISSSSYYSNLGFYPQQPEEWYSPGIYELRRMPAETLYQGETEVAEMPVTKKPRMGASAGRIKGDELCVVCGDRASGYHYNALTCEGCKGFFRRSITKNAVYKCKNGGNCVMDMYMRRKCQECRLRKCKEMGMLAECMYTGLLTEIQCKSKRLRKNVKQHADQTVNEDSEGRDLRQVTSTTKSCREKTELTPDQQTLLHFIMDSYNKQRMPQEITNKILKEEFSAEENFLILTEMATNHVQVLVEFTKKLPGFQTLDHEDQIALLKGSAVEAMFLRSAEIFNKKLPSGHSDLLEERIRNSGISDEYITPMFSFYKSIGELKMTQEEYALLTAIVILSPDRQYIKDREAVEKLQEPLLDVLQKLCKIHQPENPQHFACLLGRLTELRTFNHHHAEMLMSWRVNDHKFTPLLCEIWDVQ
Procedure, shortened: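 FXR-UAS-bla HEK 293T cells (beta-lactamase reporter) given compound plus chenodeoxycholic acid (50 uM final), 16 h at 37C. LiveBLAzer B/G FRET substrate added for 2 h at room temperature; fluorescence read.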

[17] = qHTS assay to identify small molecule agonists of the farnesoid-X-receptor (FXR) signaling pathway - cell viability counter screen (AID 743218); note: nearly all actives have a fitted effect of over 45% in size
Procedure, shortened: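 FXR-UAS-bla HEK 293T cells exposed to compounds for 16 h at 37C. Cytotoxicity read in the same wells by CellTiter-Glo luminescence after 30 min at room temperature, following the beta-lactamase FRET read.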

[18] = target: Bile acid receptor (Homo sapiens) (UniProt Q96RI1); assay: qHTS assay to identify small molecule agonists of the farnesoid-X-receptor (FXR) signaling pathway (AID 743220; active = well fitted activation curve with a large enough effect in the signal ratio in the repeat runs, not every such curve was filed as active; the % refers to the signal ratio)
Procedure, shortened: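 Beta-lactamase reporter under UAS control in GeneBLAzer FXR HEK 293T cells (5000/well) measured with LiveBLAzer FRET substrate after 2 h at room temperature. Compound exposure lasted 16 h at 37C.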

[19] = qHTS assay to identify small molecule antagonists of the farnesoid-X-receptor (FXR) signaling pathway - cell viability counter screen (AID 743221; active = well fitted cell-killing curve with a large enough effect in the repeat runs, not every such curve was filed as active; note: nearly all actives have a fitted effect of over 50% in size)
Procedure, shortened: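 HEK 293T FXR-bla cells, 5 h pre-incubation; compound + CDCA 50 uM final, 16 h, 37 C; beta-lactamase FRET read first, then CellTiter-Glo luminescence, 30 min RT.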

[20] = target: Vitamin D3 receptor (Homo sapiens) (UniProt P11473); assay: qHTS assay to identify small molecule antagonists of the vitamin D receptor (VDR) signaling pathway (AID 743223; active = well fitted inhibition curve with a large enough effect in the signal ratio in the repeat runs, not every such curve was filed as active; the % refers to the signal ratio)
Procedure, shortened: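 Beta-lactamase reporter read-out: FRET substrate fluorescence after 2 h at room temperature, following 16 h exposure of VDR-bla cells to test compound plus 3 nM (final) 1alpha,25-dihydroxyvitamin D3 agonist at 37C.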

Measured: Potency

CC(Cl)C(=O)O (stereo not drawn)
inactive: [1] | [2] | [3] | [4] | [5] | [6] | [7] | [8] | [9] | [10] | [11]

OCC1CO1 (stereo not drawn)
inactive: [1] | [2] | [3] | [4] | [5] | [6] | [7] | [12] | [8] | [10] | [13] | [14] | [15] | [16] | [17] | [18] | [19] | [11] | [20]

O=S(=O)(c1ccccc1)c1ccccc1
inactive: [1] | [2] | [3] | [4] | [5] | [6] | [7] | [12] | [8] | [9] | [10] | [15] | [16] | [17] | [19]

FC(F)OC(F)(F)C(F)Cl (stereo not drawn)
inactive: [1] | [2] | [3] | [4] | [5] | [6] | [7] | [12] | [8] | [10] | [14] | [15] | [17] | [19] | [11] | [20]

Cc1cnc(C2=NC(C)(C(C)C)C(=O)N2)c(C(=O)O)c1 (stereo not drawn)
inactive: [1] | [2] | [3] | [4] | [5] | [6] | [7] | [12] | [8] | [9] | [13] | [14] | [15] | [17] | [19] | [11] | [20]

CCOC(=O)c1cncn1C(C)c1ccccc1 (stereo not drawn)
inactive: [1] | [2] | [3] | [4] | [5] | [6] | [7] | [8] | [9] | [10] | [13] | [14] | [15] | [17] | [19]

COc1ccc(C(O)(c2cncnc2)C2CC2)cc1 (stereo not drawn)
inactive: [1] | [2] | [3] | [4] | [5] | [6] | [7] | [12] | [8] | [10] | [14] | [16] | [17] | [18] | [19] | [11]

CCOP(=S)(S)OCC
inactive: [1] | [2] | [3] | [4] | [5] | [6] | [7] | [12] | [8] | [9] | [10] | [14] | [15] | [16] | [17] | [18] | [19] | [11] | [20]

CCCCC(CC)COC(=O)c1c(Br)c(Br)c(Br)c(Br)c1C(=O)OCC(CC)CCCC (stereo not drawn)
inactive: [1] | [2] | [3] | [4] | [5] | [6] | [7] | [12] | [8] | [9] | [10] | [14] | [15] | [16] | [17] | [18] | [19] | [20]

NC(=S)c1c(Cl)cccc1Cl
inactive: [1] | [2] | [3] | [4] | [5] | [6] | [7] | [12] | [8] | [9] | [10] | [13] | [14] | [15] | [17] | [19]

CC(C)C1(C)N=C(c2ncccc2C(=O)O)NC1=O (stereo not drawn)
inactive: [1] | [2] | [3] | [4] | [5] | [6] | [7] | [12] | [8] | [9] | [10] | [13] | [14] | [15] | [16] | [17] | [18] | [19] | [11] | [20]

O=CC=O
inactive: [1] | [2] | [3] | [4] | [5] | [6] | [7] | [12] | [8] | [9] | [10] | [13] | [14] | [15] | [17] | [19]

Nc1cc(Cl)cc(C(=O)O)c1Cl
inactive: [1] | [2] | [3] | [4] | [5] | [6] | [7] | [12] | [8] | [10] | [13] | [14] | [15] | [17] | [19] | [20]

OCCCl
inactive: [1] | [2] | [3] | [4] | [5] | [6] | [7] | [12] | [8] | [9] | [10] | [13] | [14] | [16] | [17] | [18] | [19] | [11] | [20]

O=C(NCNC(=O)NC1C(=O)NC(=O)N1CO)NC1C(=O)NC(=O)N1CO (stereo not drawn)
inactive: [1] | [2] | [3] | [4] | [5] | [6] | [7] | [8] | [9] | [10] | [14] | [16] | [17] | [18] | [19]

O=C(O)c1cc(Cl)ccc1Cl
inactive: [1] | [2] | [3] | [4] | [5] | [6] | [7] | [12] | [8] | [10] | [13] | [14] | [15] | [16] | [17] | [18] | [19] | [20]

CCCN(CCC)c1c([N+](=O)[O-])cc(C(C)C)cc1[N+](=O)[O-]
inactive: [1] | [2] | [3] | [4] | [5] | [6] | [7] | [12] | [8] | [9] | [10] | [13] | [14] | [15] | [17] | [19] | [20]
